Here are results for 23 molecules from PubChem BioAssay (NCATS).

Records with an inconclusive call do not appear. Activity calls are given as the source filed them.

The first experiment is described as follows: qHTS drug screen for cell cycle checkpoint inhibitors in PARPi-resistant BRCA-mutant ovarian cancer cell lines. (AID 1963452). As to conditions: PEO1/OlaR viability, CellTiter-Glo luminescence, 96 h; measured here: PEO4 Z-AUC; stronger effect = lower value. In outline: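 PEO1, PEO4 and PEO1/OlaR ovarian cancer cells, 600 per well, exposed 96 h at 37C to a dilution series. Viability read by CellTiter-Glo luminescence, normalized to DMSO and empty wells; activity summarized as Z-AUC.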
(In general: qHTS replaces the single test concentration by a dilution series.)
Regarding `O=C(NCCCNc1nc(Nc2cccc(NC(=O)N3CCCC3)c2)ncc1I)c1cccs1`, the Z-AUC is 0.426.

Consider `NC1(Cc2ccc(Cl)cc2)CCN(c2ncnc3[nH]ccc23)CC1`, for which the Z-AUC is -1.03.

Consider `CC(C)[C@H](C(=O)Nc1ccc(C(=O)NO)cc1)c1ccccc1`, for which the Z-AUC is -1.69.

`COC(=O)Nc1ccc(-c2nc(N3CCOCC3)c3cnn(C4CCN(Cc5cccnc5)CC4)c3n2)cc1`: the Z-AUC was -0.944.

As for `C#Cc1cccc(Nc2ncnc3cc(OC)c(OCCCCCCC(=O)NO)cc23)c1`, the Z-AUC was -1.32.

For the molecule `CN1CCN(Cc2ccc(NC(=O)Nc3ccc(Oc4cc(NC(=O)C5CC5)ncn4)cc3)cc2C(F)(F)F)CC1`, the Z-AUC was -1.93.

Consider `C=CC(=O)Nc1cc2c(Nc3ccc(F)c(Cl)c3)ncnc2cc1OCCCN1CCOCC1`, for which the Z-AUC was -1.15.

Regarding `O=C(Cc1ccc(-c2ccc(OCCN3CCOCC3)cc2)cn1)NCc1ccccc1`, the Z-AUC is -1.63.

Regarding `CC(C)c1ccc(Cn2ccc3c4c(N)nc(NC5CC5)nc4ccc32)cc1`, the Z-AUC was -2.38.

`COCCOc1ccc2c(c1)ncn2-c1ccc2cccc(N3CCC(N)CC3)c2n1`: the Z-AUC came out at 0.806.

As to `Cc1ccc(-c2ncn(-c3ccc(Nc4nccc(-c5cccc(N6CCOCC6)c5)n4)cc3)n2)cn1`, the Z-AUC was -1.65.

Take `CC[C@@]1(O)C(=O)OCc2c1cc1n(c2=O)Cc2cc3cc(O)ccc3nc2-1`: the Z-AUC is -2.58.

For `c1cc(-c2cnn3cc(-c4ccc(OCCN5CCCCC5)cc4)cnc23)ccn1`, the Z-AUC worked out at 0.377.

Turning to `CC(C)c1cnn2c(NCc3ccccc3)cc(N[C@@H](CO)[C@H](O)CO)nc12`, the Z-AUC is -1.77.

`C[C@@H](Oc1cc(-c2cnn(C3CCNCC3)c2)cnc1N)c1c(Cl)ccc(F)c1Cl`: the Z-AUC is -0.116.

As for `COc1cccc2nc(-c3cccs3)nc(NN3C(=O)C=C(C)C3=O)c12`, the Z-AUC was -2.06.

A short description of another experiment: qHTS for identification of novel therapeutic agents for treatment of microphthalmiaassociated transcription factor (MiT) renal cell carcinoma (RCC) (AID 1963991). Further: potency means the concentration at half of the fitted maximal effect. As to conditions: TFE3-RCC UOK109 viability, CellTiter-Glo, 48 h; active = Z-AUC below -0.8 in all three lines. In outline: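 Viability of three TFE3-fusion renal carcinoma lines measured by CellTiter-Glo after 48 h treatment with each of 1912 compounds at 11 concentrations. Responses scaled between DMSO (100%) and empty wells (0%) before curve fitting.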
Turning to `CC=C1NC(=O)[C@H]2CSSCCC=C[C@H](CC(=O)N[C@H](C(C)C)C(=O)N2)OC(=O)[C@H](C(C)C)NC1=O`, the Potency was 33.2 nM (active).

On to `COCCn1c2c([n+](Cc3cnccn3)c1C)C(=O)c1ccccc1C2=O`, for which the Potency was 83.3 nM (active).

As for `CCc1c2c(nc3ccc(O)cc13)-c1cc3c(c(=O)n1C2)COC(=O)[C@]3(O)CC`, the Potency was 469 nM (active).

Consider `CC(NCc1ccc2c(c1)nc(NC(=O)c1ccc(-c3cn[nH]c3)s1)n2CC(C)(C)O)C(C)(C)C` (stereo unspecified), for which the Potency was 935 nM (active).

As for `COc1cc(=C2C=c3ccccc3=N2)[nH]c1=Cc1[nH]c(C)cc1C`, the Potency is 8330 nM (active).

`Nc1cc(C(F)(F)F)c(-c2cc(N3CCOCC3)nc(N3CCOCC3)n2)cn1`: the Potency was 662 nM (active).

In the case of `C[C@@]12O[C@@H](C[C@]1(O)CO)n1c3ccccc3c3c4c(c5c6ccccc6n2c5c31)CNC4=O`, the Potency is 5260 nM (active).

Turning to `O=C(Cc1ccc(-c2ccc(OCCN3CCOCC3)cc2)cn1)NCc1ccccc1`, the Potency is 148 nM (active).

As to `Cc1ccc(-c2ncn(-c3ccc(Nc4nccc(-c5cccc(N6CCOCC6)c5)n4)cc3)n2)cn1`, the Potency was 264 nM (active).

For the molecule `CC[C@@]1(O)C(=O)OCc2c1cc1n(c2=O)Cc2cc3cc(O)ccc3nc2-1`, the Potency was 1480 nM (active).
